Measurements taken from the supplement of paper PMC12645437, “Orthogonal IMiD-Degron Pairs Induce Selective Protein Degradation in Cells” (ACS Chemical Biology, 2025).
In all, about 8,300 sequences were measured (“log2 fold change of degron read counts, EGFP-low vs EGFP+ sorted cells (limma voom), compound-induced degradation”: median about -1.1, highest 2% from about 3.2 on). Shown is part of a subset that was picked to be rich in the highest values.

T1: CRBN, Q96SW2
T1 chain: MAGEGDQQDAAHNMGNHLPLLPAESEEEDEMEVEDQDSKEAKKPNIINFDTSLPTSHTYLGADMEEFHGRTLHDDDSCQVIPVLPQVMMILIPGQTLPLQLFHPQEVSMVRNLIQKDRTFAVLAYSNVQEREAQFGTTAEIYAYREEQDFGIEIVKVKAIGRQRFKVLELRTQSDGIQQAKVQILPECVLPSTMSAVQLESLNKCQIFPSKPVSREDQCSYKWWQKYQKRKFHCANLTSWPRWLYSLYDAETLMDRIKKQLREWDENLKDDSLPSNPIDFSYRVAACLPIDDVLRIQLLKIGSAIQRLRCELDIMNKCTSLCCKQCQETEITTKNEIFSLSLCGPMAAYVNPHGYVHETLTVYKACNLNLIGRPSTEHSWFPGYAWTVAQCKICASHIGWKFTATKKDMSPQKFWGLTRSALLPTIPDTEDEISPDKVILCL


Molecular target: T1, CRBN, Q96SW2
Assay: log2 fold change of degron read counts, EGFP-low vs EGFP+ sorted cells (limma voom), compound-induced degradation; higher = more compound-induced degradation of the degron-EGFP fusion; degrons are variants of IKZF1/3 zinc finger 2; compound dose not given here
Conditions: Jurkat, 18 h
Description: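 Pooled library of 8380 IKZF3 ZF2 degron mutants (positions 146-167 varied within the IKZF3 130-189 degron; only the varied core is printed, flanks not printed) fused to EGFP with IRES-mCherry, lentivirally expressed in Jurkat cells. mCherry+ cells were treated with one IMiD compound for 18 h (dose not stated) and FACS-sorted into EGFP-low and EGFP+ populations. Degron sequences were counted by NGS, and log2FC (EGFP-low vs EGFP+) was estimated by limma voom over 3 biological replicates.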

[1] = compound: compound 19 (5-tert-butyl-thalidomide)
[2] = compound: compound 22 (5-morpholino-thalidomide)
[3] = compound: compound 33 (diphenyl IMiD analogue)
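Further: pooled lentiviral library of zinc finger degron-EGFP fusions in mCherry-positive Jurkat cells, FACS-sorted after compound exposure, with degron abundance counted by next-generation sequencing.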

Sequence | log2 fold change of degron read counts [1] | log2 fold change of degron read counts [2] | log2 fold change of degron read counts [3] | log2 fold change of degron read counts (compound: thalidomide)
LTCEICGFWCTQKGNLLRHIKL [46L_47T_49E_50I_52G_53F_54W_55C_67L_, Q9UKT9] | -0.648 | -0.501 | 0.784 | 0.539
FDCDICGAAFTQKGNLLRHIKL [46F_47D_49D_50I_52G_53A_54A_55F_67L_, Q9UKT9] | 0.561 | -1.32 | -1.46 | -0.827
FRCEICGHVFTQKGNLLRHIKL [46F_47R_49E_50I_52G_53H_54V_55F_67L_, Q9UKT9] | -2.92 | -3.64 | -1.71 | -2.21
FMCNVCGAAFTQKGNLLRHIKL [46F_47M_49N_50V_52G_53A_54A_55F_67L_, Q9UKT9] | -1.07 | -0.0279 | 2 | 0.272
FTCEVCGAGFTQKGNLLRHIKL [46F_47T_49E_50V_52G_53A_54G_55F_67L_, Q9UKT9] | 2.39 | 2.34 | 2.42 | 2.32
FNCDVCGAFFTQKGNLLRHIKL [46F_47N_49D_50V_52G_53A_54F_55F_67L_, Q9UKT9] | -1.57 | -2.42 | -1.91 | -2.42
LDCNQCGFCCTQKGNLLRHIKL [46L_47D_49N_50Q_52G_53F_54C_55C_67L_, Q9UKT9] | -2.36 | -3.41 | -2.85 | -2.58
FTCEICGAWFTQKGNLLRHIKL [46F_47T_49E_50I_52G_53A_54W_55F_67L_, Q9UKT9] | -0.788 | -0.479 | 1.12 | 1.04
FRCSVCGHLFTQKGNLLRHIKL [46F_47R_49S_50V_52G_53H_54L_55F_67L_, Q9UKT9] | -2.53 | -3.16 | -2.34 | -2.39
LYCNQCGFQCTQKGNLLRHIKL [46L_47Y_49N_50Q_52G_53F_54Q_55C_67L_, Q9UKT9] | -1.36 | -0.758 | -1.33 | -2.14
LQCPICGFSCTQKGNLLRHIKL [46L_47Q_49P_50I_52G_53F_54S_55C_67L_, Q9UKT9] | 2.67 | 2.76 | 2.41 | 3.53
LWCPICGFSCTQKGNLLRHIKL [46L_47W_49P_50I_52G_53F_54S_55C_67L_, Q9UKT9] | 3.31 | 3.57 | 2.84 | 2.33
LTCPICGFSCTQKGNLLRHIKL [46L_47T_49P_50I_52G_53F_54S_55C_67L_, Q9UKT9] | 2.51 | 3.37 | 2.87 | 3.49
LWCPICGFECTQKGNLLRHIKL [46L_47W_49P_50I_52G_53F_54E_55C_67L_, Q9UKT9] | 2.12 | 2.64 | 2.17 | 0.382
LQCPICGFGCTQKGNLLRHIKL [46L_47Q_49P_50I_52G_53F_54G_55C_67L_, Q9UKT9] | 2.46 | 2.07 | 1.63 | 3.23
LQCPICGFWCTQKGNLLRHIKL [46L_47Q_49P_50I_52G_53F_54W_55C_67L_, Q9UKT9] | 0.033 | 0.594 | 1.15 | 2.58

Sequence | log2 fold change of degron read counts [1] | log2 fold change of degron read counts [2] | log2 fold change of degron read counts [3] | log2 fold change of degron read counts (compound: thalidomide)
LYCPICGFECTQKGNLLRHIKL [46L_47Y_49P_50I_52G_53F_54E_55C_67L_, Q9UKT9] | 2.78 | 2.56 | 2.08 | 0.736
LTCPICGFECTQKGNLLRHIKL [46L_47T_49P_50I_52G_53F_54E_55C_67L_, Q9UKT9] | 0.6 | 1.64 | 1.55 | 2.4
LYCPICGFSCTQKGNLLRHIKL [46L_47Y_49P_50I_52G_53F_54S_55C_67L_, Q9UKT9] | 3.73 | 3.72 | 3.09 | 2.7
FDCEVCGAYFTQKGNLLRHIKL [46F_47D_49E_50V_52G_53A_54Y_55F_67L_, Q9UKT9] | -0.638 | -1.5 | -0.115 | -0.462
LVCNQCGFTCTQKGNLLRHIKL [46L_47V_49N_50Q_52G_53F_54T_55C_67L_, Q9UKT9] | -2.33 | -3.26 | -0.847 | -1.21
FLCNQCGHSFTQKGNLLRHIKL [46F_47L_49N_50Q_52G_53H_54S_55F_67L_, Q9UKT9] | -2.63 | -2.99 | -3.12 | -2.74
FACEICGRIFTQKGNLLRHIKL [46F_47A_49E_50I_52G_53R_54I_55F_67L_, Q9UKT9] | 0.366 | -1.59 | -1.49 | -1.01
FVCDICGANFTQKGNLLRHIKL [46F_47V_49D_50I_52G_53A_54N_55F_67L_, Q9UKT9] | -0.564 | 1.47 | 0.815 | 1.12
FKCPICGRQFTQKGNLLRHIKL [46F_47K_49P_50I_52G_53R_54Q_55F_67L_, Q9UKT9] | -2.24 | -2.58 | -2.12 | -0.821
LNCPICGFSCTQKGNLLRHIKL [46L_47N_49P_50I_52G_53F_54S_55C_67L_, Q9UKT9] | 2.9 | 2.01 | 1.38 | 2
LFCPICGFSCTQKGNLLRHIKL [46L_47F_49P_50I_52G_53F_54S_55C_67L_, Q9UKT9] | 3.55 | 3.56 | 2.79 | 2.78
LCCPICGFSCTQKGNLLRHIKL [46L_47C_49P_50I_52G_53F_54S_55C_67L_, Q9UKT9] | 2.83 | 3.15 | 3 | 3.11
LRCPICGFSCTQKGNLLRHIKL [46L_47R_49P_50I_52G_53F_54S_55C_67L_, Q9UKT9] | 2.24 | 1.9 | 2.44 | 2.71
LVCPICGFSCTQKGNLLRHIKL [46L_47V_49P_50I_52G_53F_54S_55C_67L_, Q9UKT9] | 2.25 | 3.63 | 2.38 | 3.59
LFCPICGFECTQKGNLLRHIKL [46L_47F_49P_50I_52G_53F_54E_55C_67L_, Q9UKT9] | 2.8 | 2.89 | 1.47 | 0.989
